Laboratory results as given in PubChem BioAssay.
Results filed as inconclusive are left out. Activity calls are given as the source filed them.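 Rule for the calls, unless noted: active = inhibition above the screen-wide mean plus 3 SD, about 51%; inactive = the rest.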

How the values were obtained:
[1] = yeast TOR pathway RPL19A-GFP modulators, primary screen, cell-based, S. cerevisiae, multiplex flow cytometry (AID 1862; in the data active = percent of DMSO control GFP below about 86%;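 note: lower values mimic rapamycin by blocking the RPL19A rise seen in DMSO cells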); settings: S. cerevisiae RPL19A-GFP strain, flow cytometry fluorescence, 3 h; at 10 µM; stronger effect = lower value
[2] = modulators of MEP2-GFP levels in yeast, primary screen, S. cerevisiae, multiplex flow cytometry (AID 1867;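 active = GFP response, as percent of the DMSO control, above the screen-wide mean plus 3 SD, about 139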;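 note: median GFP channel fluorescence of barcode-gated MEP2-GFP cells measured by flow cytometry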); settings: S. cerevisiae MEP2-GFP strain, 3 h, at 10 µM, stronger effect = higher value, 100% means same as DMSO wells
[3] = modulators of CIT2-GFP expression in yeast, primary screen, S. cerevisiae, GFP fusion, multiplex flow cytometry (AID 1870;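 active = percent response above a set limit, the screen-wide mean plus 3 SD, cut at about 130% in these data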;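 note: barcoded CIT2-GFP strain pooled with four other GFP strains with rapamycin as positive control; median GFP fluorescence per well over plate mean of DMSO wells so 100% = DMSO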); settings: 3 h, at 10 µM, stronger effect = higher value
[4] = modulators of LAP4-GFP expression in yeast, primary screen, S. cerevisiae, multiplex flow cytometry (AID 1873;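 active = GFP signal, as percent of the solvent control, above the screen mean plus 3 SD, about 149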); settings: 3 h, at 10 µM, stronger effect = higher value
[5] = modulators of AGP1-GFP expression in yeast TOR pathway, primary screen, cell-based, multiplex flow cytometry, S. cerevisiae (AID 1887;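 active = GFP signal above the screen-wide mean plus 3 SD, that is over about 124.5% of the solvent control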;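 note: AGP1-GFP fusion strain of S. cerevisiae within a five-strain barcoded multiplex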); settings: 3 h, at 10 µM, stronger effect = higher value
[6] = inhibitors of CD8+ T cell-vesicle binding, pilot screen, LFA-1/ICAM-1 modulator project, MLPCN validation set, flow cytometry (AID 2523;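 active = response below a set limit, under 55% cells CD8-positive and vesicle-bound, and CD8 cells' 90th-percentile brightness under 279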;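 for vesicle binding response: mean PE anti-B7-1 fluorescence of CD8+ cells relative to row control; 100% = QL9-loaded vesicles with DMSO vehicle in the same plate row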); settings: 2C mouse CD8+ T cells, at 7 µM, stronger effect = lower value; double positive events: measured here: CD8+/vesicle+ event percentage
[7] = biological target: Integrin beta-1 (Homo sapiens) + Integrin alpha-4 (Homo sapiens) (UniProt P13612+P05556); test: inhibition of HUTS-21 binding to VLA-4, pilot screen, VLA-4 allosteric modulator project, U937 cells, HUTS-21 mAb, flow cytometry, validation set (AID 2674;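 active = inhibition above 50%, about 3 SD of the validation set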;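 note: antibody binding induced by the VLA-4 ligand LDV present at three times its Kd; 0% = LDV ligand with antibody and no compound and 100% = antibody without LDV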); settings: HUTS-21 LIBS mAb binding, at 6.7 µM, stronger effect = higher value, binding induced by LDV ligand
Chain of Integrin beta-1 (Homo sapiens) + Integrin alpha-4 (Homo sapiens) (P05556 whole entry, looked up): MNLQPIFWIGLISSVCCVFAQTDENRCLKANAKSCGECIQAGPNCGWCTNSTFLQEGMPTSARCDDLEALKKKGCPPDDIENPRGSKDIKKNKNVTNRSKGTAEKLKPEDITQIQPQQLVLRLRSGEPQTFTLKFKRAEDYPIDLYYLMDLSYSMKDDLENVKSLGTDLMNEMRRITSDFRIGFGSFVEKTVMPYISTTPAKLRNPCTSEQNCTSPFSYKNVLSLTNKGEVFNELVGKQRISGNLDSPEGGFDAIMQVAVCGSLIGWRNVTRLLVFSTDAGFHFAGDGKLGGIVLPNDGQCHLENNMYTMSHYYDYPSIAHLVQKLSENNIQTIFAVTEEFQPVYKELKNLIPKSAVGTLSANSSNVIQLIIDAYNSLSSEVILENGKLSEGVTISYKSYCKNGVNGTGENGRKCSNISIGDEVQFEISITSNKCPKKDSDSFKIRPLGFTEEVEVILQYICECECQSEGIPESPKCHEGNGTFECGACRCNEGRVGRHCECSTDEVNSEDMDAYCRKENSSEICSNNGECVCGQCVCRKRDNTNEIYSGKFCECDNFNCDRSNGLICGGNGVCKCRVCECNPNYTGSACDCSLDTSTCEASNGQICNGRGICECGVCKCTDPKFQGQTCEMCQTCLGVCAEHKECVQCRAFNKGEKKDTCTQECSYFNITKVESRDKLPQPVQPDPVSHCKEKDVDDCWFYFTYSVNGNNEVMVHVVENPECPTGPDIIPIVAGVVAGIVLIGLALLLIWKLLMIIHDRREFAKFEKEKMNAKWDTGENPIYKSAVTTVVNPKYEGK
Chain of Integrin beta-1 (Homo sapiens) + Integrin alpha-4 (Homo sapiens) (P13612 whole entry, looked up): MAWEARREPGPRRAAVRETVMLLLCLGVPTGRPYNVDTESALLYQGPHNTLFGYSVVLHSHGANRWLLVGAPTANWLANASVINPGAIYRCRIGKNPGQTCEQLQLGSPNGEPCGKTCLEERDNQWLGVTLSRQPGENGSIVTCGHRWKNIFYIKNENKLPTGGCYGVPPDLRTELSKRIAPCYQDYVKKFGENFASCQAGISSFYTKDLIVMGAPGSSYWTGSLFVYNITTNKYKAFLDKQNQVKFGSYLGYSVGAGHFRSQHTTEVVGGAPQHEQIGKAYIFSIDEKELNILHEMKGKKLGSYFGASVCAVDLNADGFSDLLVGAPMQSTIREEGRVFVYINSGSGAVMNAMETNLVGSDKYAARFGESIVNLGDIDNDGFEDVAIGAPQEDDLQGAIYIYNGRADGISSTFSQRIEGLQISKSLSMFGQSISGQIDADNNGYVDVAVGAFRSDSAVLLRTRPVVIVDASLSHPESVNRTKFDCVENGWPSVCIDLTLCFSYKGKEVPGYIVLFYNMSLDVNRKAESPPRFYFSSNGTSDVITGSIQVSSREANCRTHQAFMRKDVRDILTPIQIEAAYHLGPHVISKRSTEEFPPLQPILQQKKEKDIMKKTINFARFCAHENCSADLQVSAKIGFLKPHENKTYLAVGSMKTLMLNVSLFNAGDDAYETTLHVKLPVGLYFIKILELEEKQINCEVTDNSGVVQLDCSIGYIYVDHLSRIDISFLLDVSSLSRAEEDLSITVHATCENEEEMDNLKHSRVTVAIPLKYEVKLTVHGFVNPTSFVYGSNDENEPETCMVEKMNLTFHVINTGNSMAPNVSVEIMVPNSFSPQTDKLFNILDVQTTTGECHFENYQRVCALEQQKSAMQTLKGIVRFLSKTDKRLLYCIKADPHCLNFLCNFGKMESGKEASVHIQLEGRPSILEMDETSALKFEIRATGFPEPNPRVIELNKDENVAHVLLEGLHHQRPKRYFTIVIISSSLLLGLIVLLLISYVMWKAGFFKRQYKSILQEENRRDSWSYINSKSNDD

[8] = superoxide lowering in aged yeast cells, pilot screen, validation compound set (AID 2706;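 active = superoxide response below 65% of plate, a cut near 3 SD across the whole screen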;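 note: yeast exposed to compound for one week at 30 degrees C before staining; 100% = mean of all compound wells on the same plate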); settings: S. cerevisiae aging, superoxide DHE fluorescence; at 10 µM, stronger effect = lower value
[9] = biological target: Beta-adrenergic receptor kinase 1 (Homo sapiens) (UniProt P25098); test: GRK2 binders displacing RNA aptamer, biochemical, validation, human GRK2, bead flow cytometry (AID 488806;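 active = aptamer binding inhibition above 30%, about 3 SD of noise from non-fluorescent compounds; inactive = inhibition at or below 30%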); settings: bead-bound GRK2, FAM-aptamer displacement, at 10 µM, stronger effect = higher value
Chain of Beta-adrenergic receptor kinase 1 (Homo sapiens) (P25098 whole entry, looked up): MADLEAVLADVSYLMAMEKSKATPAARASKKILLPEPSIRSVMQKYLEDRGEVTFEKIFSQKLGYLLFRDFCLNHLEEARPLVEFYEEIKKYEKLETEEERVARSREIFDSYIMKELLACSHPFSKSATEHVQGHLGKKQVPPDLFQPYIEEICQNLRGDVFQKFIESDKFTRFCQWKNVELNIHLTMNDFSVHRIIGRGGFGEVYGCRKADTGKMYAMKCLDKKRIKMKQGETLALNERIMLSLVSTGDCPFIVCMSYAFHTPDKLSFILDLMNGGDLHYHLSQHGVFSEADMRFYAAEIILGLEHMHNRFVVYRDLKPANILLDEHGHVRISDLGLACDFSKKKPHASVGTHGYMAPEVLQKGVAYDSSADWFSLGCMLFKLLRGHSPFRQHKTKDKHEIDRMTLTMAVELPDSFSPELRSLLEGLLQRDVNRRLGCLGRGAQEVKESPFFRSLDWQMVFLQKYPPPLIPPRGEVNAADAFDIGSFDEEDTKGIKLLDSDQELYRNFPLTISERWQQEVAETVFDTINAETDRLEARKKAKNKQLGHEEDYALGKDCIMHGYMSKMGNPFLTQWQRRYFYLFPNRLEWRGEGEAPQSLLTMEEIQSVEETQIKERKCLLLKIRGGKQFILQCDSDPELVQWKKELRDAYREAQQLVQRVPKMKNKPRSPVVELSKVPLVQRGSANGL

[10] = biological target: AP-2 complex subunit beta (Homo sapiens) (UniProt P63010); test: inhibitors of arrestin peptide binding to AP2, pilot screen, biochemical, validation set, GST-AP2 beads, flow cytometry (AID 504541;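 active = inhibition above 54%, about 3 SD of non-fluorescent compounds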;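 note: AP2 carries R879A mutation and is captured from E. coli lysate; bead-bound FITC arrestin peptide fluorescence measuring arrestin peptide binding to AP2; 0% = DMSO wells and 100% = excess unlabeled arrestin peptide control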); settings: FITC arrestin peptide, at 10 µM, stronger effect = higher value, AP2 beta2 appendage fragment, R879A mutant
Chain of AP-2 complex subunit beta (Homo sapiens) (P63010 whole entry, looked up, the tested form may be a part, one chain of several): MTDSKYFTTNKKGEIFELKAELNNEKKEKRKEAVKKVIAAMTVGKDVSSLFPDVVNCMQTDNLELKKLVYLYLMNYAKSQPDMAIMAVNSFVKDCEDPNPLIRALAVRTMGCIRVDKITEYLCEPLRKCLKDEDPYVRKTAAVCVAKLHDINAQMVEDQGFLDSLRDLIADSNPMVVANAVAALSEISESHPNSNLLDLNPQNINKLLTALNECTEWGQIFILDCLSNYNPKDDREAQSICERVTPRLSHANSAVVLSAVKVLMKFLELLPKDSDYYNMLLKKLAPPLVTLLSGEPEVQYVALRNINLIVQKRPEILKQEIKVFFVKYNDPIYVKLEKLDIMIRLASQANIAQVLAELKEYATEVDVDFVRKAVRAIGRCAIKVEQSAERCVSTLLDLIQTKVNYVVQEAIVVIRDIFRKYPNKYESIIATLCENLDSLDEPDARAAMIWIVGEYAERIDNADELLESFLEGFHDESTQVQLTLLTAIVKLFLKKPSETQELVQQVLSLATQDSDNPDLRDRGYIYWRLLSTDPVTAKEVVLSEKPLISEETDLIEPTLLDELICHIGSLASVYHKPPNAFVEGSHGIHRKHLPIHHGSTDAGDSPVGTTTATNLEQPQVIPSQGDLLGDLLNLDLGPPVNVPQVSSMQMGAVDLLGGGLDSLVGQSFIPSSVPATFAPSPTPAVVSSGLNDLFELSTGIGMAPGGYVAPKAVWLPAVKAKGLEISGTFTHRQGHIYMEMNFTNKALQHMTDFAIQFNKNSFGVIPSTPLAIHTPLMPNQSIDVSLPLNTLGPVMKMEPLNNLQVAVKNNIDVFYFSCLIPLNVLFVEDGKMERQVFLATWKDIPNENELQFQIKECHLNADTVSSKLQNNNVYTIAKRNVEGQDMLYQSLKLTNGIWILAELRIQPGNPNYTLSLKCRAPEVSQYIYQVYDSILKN

[11] = yeast V-ATPase proton transport modulators, S. cerevisiae, pHLuorin, HTS validation (AID 504600; in the data active = response above about 15%;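 note: plate controls were DMSO for no effect and reference compound for full effect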); settings: S. cerevisiae pHLuorin cytosolic pH, at 10 µM, stronger effect = higher value
[12] = system: anti-desmoglein-3 scFv antibody binding to human DSG3; test: inhibitors of anti-DSG3 scFv binding to DSG3, pilot screen, biochemical, validation compound set, bead-based, flow cytometry (AID 588368;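 active = binding below the plate cutoff, the plate median minus 3 SD, with a reading above zero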;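 note: signal is the median channel fluorescence of bead-bound GFP antibody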); settings: Protein G beads, DSG3-Fc, scFv-GFP binding, at 10 µM, stronger effect = lower value
[13] = inhibitors of fungal efflux pumps CDR1, CDR2, MDR1, pilot screen, validation compound set, multiplex, phenotypic (AID 588506;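 active = efflux inhibition above 0.42, the validation set average plus 4 SD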;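 note: Nile Red retained in cells so higher fluorescence means more efflux inhibition; 0 = negative control wells and 1 = enniatin B 25 µM full block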); settings: S. cerevisiae pump-expressing triplex, Nile Red efflux flow cytometry; at 10 µM; stronger effect = higher value; the pumps come from Candida albicans
[14] = biological target: ATP-binding cassette sub-family B member 6 (Homo sapiens) (UniProt Q9NP58); test: ABCB6 transporter inhibitors, pilot screen, K562-ABCB6 cells, flow cytometry, validation set (AID 588550); settings: K562-ABCB6 porphyrin accumulation, 1 h, at 10 µM, stronger effect = higher value;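 note: 0% = DMSO wells and 100% = benzethonium chloride 70 µM positive control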
Chain of ATP-binding cassette sub-family B member 6 (Homo sapiens) (Q9NP58 whole entry, looked up): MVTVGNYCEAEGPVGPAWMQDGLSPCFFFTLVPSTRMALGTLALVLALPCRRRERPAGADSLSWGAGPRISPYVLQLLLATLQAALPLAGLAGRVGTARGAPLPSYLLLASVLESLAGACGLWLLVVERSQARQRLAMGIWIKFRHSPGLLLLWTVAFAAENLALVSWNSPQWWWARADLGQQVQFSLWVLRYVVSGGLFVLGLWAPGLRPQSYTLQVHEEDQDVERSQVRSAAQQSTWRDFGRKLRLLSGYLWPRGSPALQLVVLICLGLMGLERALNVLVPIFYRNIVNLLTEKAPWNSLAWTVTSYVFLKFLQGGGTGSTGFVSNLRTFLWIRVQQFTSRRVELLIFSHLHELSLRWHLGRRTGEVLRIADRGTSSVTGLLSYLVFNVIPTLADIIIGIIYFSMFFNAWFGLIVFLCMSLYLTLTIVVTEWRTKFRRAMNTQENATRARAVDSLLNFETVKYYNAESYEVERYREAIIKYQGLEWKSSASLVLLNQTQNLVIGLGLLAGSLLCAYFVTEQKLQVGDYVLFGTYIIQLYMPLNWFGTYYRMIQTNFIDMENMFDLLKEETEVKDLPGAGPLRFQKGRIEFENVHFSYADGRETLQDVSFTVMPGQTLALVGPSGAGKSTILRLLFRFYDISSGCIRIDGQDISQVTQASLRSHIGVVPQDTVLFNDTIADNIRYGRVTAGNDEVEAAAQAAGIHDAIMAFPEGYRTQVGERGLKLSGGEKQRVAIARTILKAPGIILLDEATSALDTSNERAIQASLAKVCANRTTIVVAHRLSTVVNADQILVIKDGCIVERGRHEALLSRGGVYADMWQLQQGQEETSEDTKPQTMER

[15] = promoters of myeloid differentiation in arrested cells, primary screen, cell-based, GFP/MAC1 double positive, flow cytometry, validation set (AID 588685;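 active = differentiation response of at least 50%, scaled between solvent and reference control, from cells with both markers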;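 note: compound exposure lasts four days before antibody staining and flow analysis; 0% = DMSO wells and 100% = 5 µM fulvestrant positive control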); settings: ER-HoxA9 marrow cells, stronger effect = higher value, normalized: vehicle 0, fulvestrant 100

| SMILES | percent of DMSO control GFP [1] | GFP response vs DMSO [2] | percent response of DMSO control [3] | GFP response vs DMSO [4] | GFP response, % of DMSO [5] | double positive events [6] [%] | vesicle binding response [6] | inhibition [7] | superoxide response (% of plate) [8] | aptamer binding inhibition [9] | inhibition [10] | response [11] | binding (% of control) [12] | efflux inhibition (fraction of control) [13] | inhibition [14] | differentiation response [15] |
| --- | --- | --- | --- | --- | --- | --- | --- | --- | --- | --- | --- | --- | --- | --- | --- | --- |
| COc1cc2nc(N3CCN(C(=O)C4COc5ccccc5O4)CC3)nc(N)c2cc1OC (stereo not given) | 101% (inactive) | 108% (inactive) | 104% (inactive) | 110% (inactive) | 116% (inactive) | 61.4 | 203% (inactive) | -8.78% (inactive) | 57.2% (active) | 1% (inactive) | 26.5% (inactive) | -4.66% (inactive) | 108% (inactive) | 0 (inactive) | -6% (inactive) | 3.88% (inactive) |
| Cc1cnc(C(=O)NCCc2ccc(S(=O)(=O)NC(=O)NC3CCCCC3)cc2)cn1 | 93.9% (inactive) | 93.8% (inactive) | 110% (inactive) | 92.3% (inactive) | 92.2% (inactive) | 65 | 230% (inactive) | -9.57% (inactive) | 95.2% (inactive) | 2% (inactive) | -11.4% (inactive) | -3.18% (inactive) | 104% (inactive) | -0.12 (inactive) | 4% (inactive) | -3.43% (inactive) |
| COc1ccc(C2(CCN=Cc3ccc(N(C)C)cc3)CCOC(C)(C)C2)cc1 (stereo not given) | 104% (inactive) | 102% (inactive) | 99.8% (inactive) | 95.4% (inactive) | 95.2% (inactive) | 58.8 | 222% (inactive) | -3.97% (inactive) | 98.3% (inactive) | 0% (inactive) | -3.62% (inactive) | -4.5% (inactive) | 128% (inactive) | -0.24 (inactive) | 12% (inactive) | 7.87% (inactive) |
| CC(=O)OCC(=O)[C@@]12OC(C)(C)O[C@@H]1C[C@H]1[C@@H]3C[C@H](F)C4=CC(=O)C=C[C@]4(C)[C@@]3(F)[C@@H](O)C[C@@]12C | 104% (inactive) | 107% (inactive) | 106% (inactive) | 100% (inactive) | 105% (inactive) | 64.6 | 212% (inactive) | 3.49% (inactive) | 94.7% (inactive) | 0% (inactive) | 2.71% (inactive) | 1.38% (inactive) | 91.8% (inactive) | 0.03 (inactive) | 8% (inactive) | 19.2% (inactive) |
| CC1=CC2(O)OCCN(CCO)C2=CC1=O (stereo not given) | 103% (inactive) | 102% (inactive) | 101% (inactive) | 93.3% (inactive) | 97.9% (inactive) | 56.9 | 162% (inactive) | -12.4% (inactive) | 103% (inactive) | 2% (inactive) | -3.8% (inactive) | -1.28% (inactive) | 102% (inactive) | 0.29 (inactive) | 7% (inactive) | 3.03% (inactive) |
| CC(C)[N+]1(C)[C@@H]2CC[C@H]1CC(OC(=O)C(CO)c1ccccc1)C2 (stereo not given in full) | 101% (inactive) | 95.9% (inactive) | 102% (inactive) | 101% (inactive) | 104% (inactive) | 53.4 | 158% (inactive) | 27.7% (inactive) | 94.6% (inactive) | -2% (inactive) | 7.81% (inactive) | 2.53% (inactive) | 102% (inactive) | -0.12 (inactive) | 11% (inactive) | -9.89% (inactive) |
| CN(Cc1ccccc1)CC(O)COc1ccc(CNCc2cccnc2)cc1 (stereo not given) | 101% (inactive) | 102% (inactive) | 103% (inactive) | 91.3% (inactive) | 100% (inactive) | 56.7 | 211% (inactive) | -1.17% (inactive) | 93.8% (inactive) | -6% (inactive) | -7.34% (inactive) | 2.19% (inactive) | 105% (inactive) | -0.16 (inactive) | 9% (inactive) | 24% (inactive) |
| N/C(=N\OS(=O)(=O)c1ccc2ccccc2c1)c1cccnc1 | 103% (inactive) | 104% (inactive) | 95.9% (inactive) | 99.4% (inactive) | 97.5% (inactive) | 61.4 | 133% (inactive) | 2.56% (inactive) | 96.2% (inactive) | 2% (inactive) | 45.4% (inactive) | -4.42% (inactive) | 108% (inactive) | 0.29 (inactive) | 6% (inactive) | -13.1% (inactive) |
| CC[n+]1c(C)sc2cc(C)ccc21 | 96.4% (inactive) | 103% (inactive) | 87.1% (inactive) | 116% (inactive) | 95.4% (inactive) | 50 | 138% (inactive) | -11.4% (inactive) | 106% (inactive) | 6% (inactive) | -14% (inactive) | -1.58% (inactive) | 102% (inactive) | 0.44 (active) | 15% (inactive) | -13.1% (inactive) |
| O=C(O)CC(O)C(=O)O (stereo not given) | 101% (inactive) | 106% (inactive) | 103% (inactive) | 104% (inactive) | 99.6% (inactive) | 62.1 | 146% (inactive) | 10.9% (inactive) | 95.8% (inactive) | 3% (inactive) | 1.04% (inactive) | -1.46% (inactive) | 99.3% (inactive) | 0.1 (inactive) | 14% (inactive) | 1.41% (inactive) |
